This note sets out measurements from PubChem BioAssay.

In general, AC50 refers to the concentration at which the activity in the assay is half-maximal. What is called IC50 is the concentration needed to halve the response being measured. The viability is a read-out of living cells in per cent, often relative to untreated cells.

Inconclusive results are not listed. Activity calls are given as the source filed them.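 How the source made its calls, unless noted: active means normalized viability below 100% at a tested concentration; inactive means the rest.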

Assay [1] can be described thus: viability loss in pontine glioma line – cell-based, SU-DIPG-XVII, MIPE5.0, CellTiter-Glo, qHTS, dose response (AID 1347060; cut-off not given, nearly all actives have AC50 up to about 26 µM;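 further: cells exposed to compound for 48 hours before viability readout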). Conditions: CellTiter-Glo ATP luminescence. (In ATP-based viability assays light output follows the ATP content of the culture.)
Assay [2] can be described thus: viability loss in pontine glioma line – cell-based, SU-DIPG-XIII, MIPE5.0, CellTiter-Glo, qHTS, dose response (AID 1347064; cut-off not given, nearly all actives have AC50 up to about 23 µM;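 further: cells exposed to compound for 48 hours before the viability read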). The following applies: CellTiter-Glo ATP luminescence.
The nature of assay [3]: viability loss in pontine glioma line – cell-based, SU-DIPG-XXV, MIPE5.0, CellTiter-Glo, qHTS, dose response (AID 1347065; cut-off not given, nearly all actives have AC50 up to about 26 µM;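 further: cells exposed to compound for 48 hours before ATP readout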). Conditions: CellTiter-Glo ATP luminescence.
Assay [4] in a line: JHH-DIPG-1 glioma cell viability, MIPE5.0 library, CellTiter-Glo luminescence, qHTS (AID 1347067; cut-off not given, nearly all actives have AC50 up to about 26 µM;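 further: cells exposed to compound for 48 hours before readout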). The following applies: JHH-DIPG-1 glioma viability, CellTiter-Glo ATP luminescence.
Assay [5] in a line: growth inhibition of DIPG cells – cell-based, MIPE5.0 library, qHTS (AID 1347068; cut-off not given, nearly all actives have IC50 up to about 30 µM;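 on IC50: cells exposed to compound for 48 hours before viability readout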). The following applies: SU-DIPG-XXV viability. In general terms: qHTS replaces the single test concentration by a dilution series.
Assay [6] can be described thus: viability loss with induced miR-34 in A549 – imaging, A549 dox-inducible miR-34, nuclei and caspase counts, primary screen (AID 1347080;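 active means compounds whose cell count with miR-34 switched on is under 0.7 times the count with it off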). Conditions: A549 miR-34 inducible, Hoechst nuclei count, 48 h.
Assay [7] is described as follows: MELAS cybrid and Rieske KO viability enhancers – cell-based, MELAS cybrids, Rieske KO mouse fibroblasts, CellTiter-Glo, primary screen (AID 1508586;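 active means mean z-score across replicates of 1.96 or higher in either the MELAS or the Rieske mutant cell line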;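 further: z relative to plate mean and SD of compound and empty wells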). Conditions: low glucose.
Assay [8] in a line: drug combination growth inhibition, ovarian cancer – cell-based, oncology-focused library, rucaparib conditional, profiling panel (AID 1508598). The following applies: patient-derived ovarian cancer cells, CellTiter-Glo viability, 144 h, stronger effect = lower value.
[9] abbreviates: stronger effect = lower value, cell number ratio, induced over uninduced.
Setting [10] is: measured here: relative caspase fold change +Dox/-Dox.
The mark [11] stands for this setting: measured here: total cells with miR-34 induction, stronger effect = lower value.
[12] abbreviates: measured here: total cells without miR-34 induction.
[13] abbreviates: MELAS cybrid survival, CellTiter-Glo 48 h, stronger effect = higher value.
Where [14] appears, read: Rieske KO mouse fibroblast survival, CellTiter-Glo 72 h.

As to `c1ccc(Cn2c(-c3ccc(OCC(C4CCNCC4)n4c(-c5ccccc5)nc5ccccc54)cc3)nc3ccccc32)cc1` (stereo not given), the AC50 in assay [1] is 18.6 µM (active); in assay [2], 20.9 µM (active); in assay [3], 13.2 µM (active); in assay [4] it was 16.6 µM (active). Further, in assay [5], the IC50 was 23.5 µM (active). Also, the fold change is 1.11 (inactive) in assay [6] (setting [9]) and 0.359 in assay [6] (setting [10]). The values for the cell count in assay [6] (setting [11]) and in assay [6] (setting [12]) were 5600 and 5040, respectively. Further, the values for the z-score in assay [7] (setting [13]) and in assay [7] (setting [14]) were -0.583 (inactive) and -1.33, respectively.
Regarding `CCOC(=O)CCNc1cc(N2CCc3ccccc3CC2)nc(-c2ccccn2)n1`, the AC50 in assay [1] is 2.95 µM (active); in assay [2], 3.32 µM (active); in assay [3] it was 14.8 µM (active); in assay [4] it was 5.25 µM (active). The IC50 in assay [5] is 8.33 µM (active). Also, the fold change in assay [6] (setting [9]) is 0.698 (active); in assay [6] (setting [10]), 1.37. For the same compound, the cell count in assay [6] (setting [11]) turned out to be 3830; in assay [6] (setting [12]), 5480. Moreover, the results for the z-score in assay [7] (setting [13]) and in assay [7] (setting [14]) were -0.444 (inactive) and -0.225, respectively.
As to `CN(NC(=O)CC(=O)NN(C)C(=S)c1ccccc1)C(=S)c1ccccc1`, the AC50 in assay [1] was 0.0186 µM (active); in assay [2], 0.00934 µM (active); in assay [3], 0.0186 µM (active); in assay [4], 0.00525 µM (active). Also, the outcome in assay [5] was inactive. Also, the fold change in assay [6] (setting [9]) is 0.813 (inactive); in assay [6] (setting [10]), 1.14. For the same compound, the cell count in assay [6] (setting [11]) came out at 4660; in assay [6] (setting [12]) it was 5740. Besides, the z-score in assay [7] (setting [13]) is 2.12 (active); in assay [7] (setting [14]), -2.56. The viability in assay [8] (at 0.000305 µM, OCI-C5x cells, with rucaparib 10 µM, 100% = cells with rucaparib alone) is 121% (inactive); in assay [8] (at 0.000305 µM, OCI-C5x cells, without rucaparib), 108% (inactive); in assay [8] (at 0.000305 µM, OCI-P5x cells, with rucaparib 20 µM, 100% = cells with rucaparib alone), 83.3% (active); in assay [8] (at 0.000305 µM, OCI-P5x cells, without rucaparib) it was 88% (active); in assay [8] (at 0.00122 µM, OCI-C5x cells, with rucaparib 10 µM, 100% = cells with rucaparib alone), 135% (inactive); in assay [8] (at 0.00122 µM, OCI-C5x cells, without rucaparib), 131% (inactive). Also, the viability is 80.6% (active) in assay [8] (at 0.00122 µM, OCI-P5x cells, with rucaparib 20 µM, 100% = cells with rucaparib alone); 75.2% (active) in assay [8] (at 0.00122 µM, OCI-P5x cells, without rucaparib); 143% (inactive) in assay [8] (at 0.00488 µM, OCI-C5x cells, with rucaparib 10 µM, 100% = cells with rucaparib alone); 129% (inactive) in assay [8] (at 0.00488 µM, OCI-C5x cells, without rucaparib); 82.9% (active) in assay [8] (at 0.00488 µM, OCI-P5x cells, with rucaparib 20 µM, 100% = cells with rucaparib alone); 81.1% (active) in assay [8] (at 0.00488 µM, OCI-P5x cells, without rucaparib). The viability in assay [8] (at 0.0195 µM, OCI-C5x cells, with rucaparib 10 µM, 100% = cells with rucaparib alone) was 151% (inactive); in assay [8] (at 0.0195 µM, OCI-C5x cells, without rucaparib), 131% (inactive); in assay [8] (at 0.0195 µM, OCI-P5x cells, with rucaparib 20 µM, 100% = cells with rucaparib alone) it was 88.5% (active); in assay [8] (at 0.0195 µM, OCI-P5x cells, without rucaparib) it was 84.6% (active); in assay [8] (at 0.0781 µM, OCI-C5x cells, with rucaparib 10 µM, 100% = cells with rucaparib alone), 140% (inactive); in assay [8] (at 0.0781 µM, OCI-C5x cells, without rucaparib), 122% (inactive). In addition, the viability in assay [8] (at 0.0781 µM, OCI-P5x cells, with rucaparib 20 µM, 100% = cells with rucaparib alone) was 98.6% (active); in assay [8] (at 0.0781 µM, OCI-P5x cells, without rucaparib), 81% (active); in assay [8] (at 0.313 µM, OCI-C5x cells, with rucaparib 10 µM, 100% = cells with rucaparib alone), 126% (inactive); in assay [8] (at 0.313 µM, OCI-C5x cells, without rucaparib), 133% (inactive); in assay [8] (at 0.313 µM, OCI-P5x cells, with rucaparib 20 µM, 100% = cells with rucaparib alone) it was 96% (active); in assay [8] (at 0.313 µM, OCI-P5x cells, without rucaparib), 95.1% (active). Also, the viability in assay [8] (at 1.25 µM, OCI-C5x cells, with rucaparib 10 µM, 100% = cells with rucaparib alone) was 125% (inactive); in assay [8] (at 1.25 µM, OCI-C5x cells, without rucaparib), 123% (inactive); in assay [8] (at 1.25 µM, OCI-P5x cells, with rucaparib 20 µM, 100% = cells with rucaparib alone), 82.2% (active); in assay [8] (at 1.25 µM, OCI-P5x cells, without rucaparib), 97.2% (active); in assay [8] (at 5 µM, OCI-C5x cells, with rucaparib 10 µM, 100% = cells with rucaparib alone), 128% (inactive); in assay [8] (at 5 µM, OCI-C5x cells, without rucaparib), 121% (inactive). In addition, the viability was 99% (active) in assay [8] (at 5 µM, OCI-P5x cells, with rucaparib 20 µM, 100% = cells with rucaparib alone) and 98% (active) in assay [8] (at 5 µM, OCI-P5x cells, without rucaparib).
